The text below walks through data of PubChem BioAssay (NCI).

Holding throughout (assay): NCI-60 one-dose screen, 48 h (100 = growth as untreated, 0 = no growth, -100 = all killed)
Holding throughout (details): 10 µM unless noted

Assay [1] has as its system BT-549 breast.
In assay [2] the test system is MDA-MB-435 melanoma.
Assay [3] has as its system SW-620 colon.
The test system of assay [4] is MCF7 breast.
In assay [5] the test system is HCT-116 colon.
For assay [6], the system named is HCC-2998 colon.
Assay [7] relates to KM12 colon.

The panel holds about 83,000 compounds, 20% with a hit somewhere; the sample as a whole holds those more often.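 Treatment: one concentration, 48 hours, 96-well format. Scoring: percent growth, with anything below 10 considered active.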 A number with no mark means an inactive call. Calls of active or inactive are those of the source.

Take `COc1ccc(-c2cc(C(=O)N3N=C(c4ccc(N)cc4)CC3c3ccc(OC)cc3)c3cc(OC)ccc3n2)cc1` (configuration not stated): the growth is 66.4% in assay [1]; 3.45% (active) in assay [2]; 30.1% in assay [3]; 14.2% in assay [4]; 7.78% (active) in assay [5]; 91.6% in assay [6]. Besides, in assay [7], the growth is 22.5%.

For `Cc1cc(C)cc(Nc2nccc(-c3c(-c4ccc(F)cc4)ncn3C3CCNCC3)n2)c1`, the growth is 17.7% in assay [1]; -78.8% (active) in assay [2]; -28% (active) in assay [3]; -8.14% (active) in assay [4]; -98.8% (active) in assay [5]; -60.2% (active) in assay [6]. The growth in assay [7] is 11.8%.

Turning to `O=C1CS/C(=N/c2nnc(-c3ccc(O)cc3)s2)N1`, the growth in assay [1] was 100%; in assay [2] it was 103%; in assay [3], 107%; in assay [4], 89.3%; in assay [5], 99.8%; in assay [6] it was 102%. The growth in assay [7] is 100%.

As to `CNS(=O)(=O)c1cccc(-c2ccc3c4c(n(C)c(=O)c3c2)-c2ccccc2C4=O)c1`, the growth in assay [1] is 76.6%; in assay [2], 74.5%; in assay [3] it was 46.4%; in assay [4] it was 18.5%; in assay [5] it was 36.4%; in assay [6], 90.6%. In assay [7], the growth is 40.7%.

Turning to `C#CCOC(=O)[C@]1(C)CCC[C@]2(C)[C@H]3C[C@H]4C(C(C)C)=C[C@]3(CC[C@H]21)[C@@H]1C(=O)CCC(=O)[C@@H]14`, the growth is 91.7% in assay [1]; 97.7% in assay [2]; 86.9% in assay [3]; 83.2% in assay [4]; 77.8% in assay [5]; 102% in assay [6]. The growth in assay [7] is 87%.

As to `COC(=O)c1cc2c3c(cc(O)c2[nH]1)N(C(=O)C1Cc2cc(OC)c(OC)c(OC)c2N1)CC3CCl` (configuration not stated), the growth in assay [1] is -84.6% (active); in assay [2], -14% (active); in assay [3], -10.8% (active); in assay [4] it was -5.51% (active); in assay [5] it was -63.3% (active); in assay [6] it was -73.2% (active). In assay [7], the growth was -29.4% (active).

On to `CCSc1ccc(C2C(Br)C(=O)N2c2cc(OC)c(OC)c(OC)c2)cc1` (configuration not stated), for which the growth is 13.8% in assay [1]; -1.6% (active) in assay [2]; 23% in assay [3]; 13.2% in assay [4]; 4.7% (active) in assay [5]; 31.7% in assay [6]. Further, the growth in assay [7] is 17%.

In the case of `C#C[C@@]1(O)[C@@H](CO)O[C@@H](n2cnc3c(-c4ccccc4)ncnc32)[C@@H]1O`, the growth is 102% in assay [1]; 100% in assay [2]; 111% in assay [3]; 82.1% in assay [4]; 99.8% in assay [5]; 103% in assay [6]. The growth in assay [7] is 106%.

`C/C(=C\c1cnc(C)s1)[C@@H]1C[C@@H]2O[C@@H]2CCC[C@H](C)[C@H](O)[C@@H](C)C(=O)C(C)(C)[C@@H](O)CC(=O)O1`: the growth in assay [1] is 39.4%; in assay [2], 4.21% (active); in assay [3], 34.8%; in assay [4] it was 17.1%; in assay [5], 18.4%; in assay [6], 18.6%. For the same molecule, the growth in assay [7] is 24.6%.

For `Cc1ccc(-c2nc(C#N)c(S(=O)(=O)N(C)CCO)o2)cc1`, the growth in assay [1] is 76.7%; in assay [2], 65%; in assay [3], 35.1%; in assay [4], 39.8%; in assay [5], 53.4%; in assay [6] it was 107%. Moreover, the growth in assay [7] was 89.9%.

For `C=C1C(=O)O[C@H]2[C@H]1CC/C(COC(=O)NCC(=O)Nc1ccc(OC)c(C(N)=O)c1O)=C\CC[C@@]1(C)O[C@@H]21`, the growth in assay [1] is 47.4%; in assay [2], 56.3%; in assay [3], 10.6%; in assay [4], 18.6%; in assay [5] it was 36%; in assay [6] it was 102%. The growth in assay [7] was 92.8%.

Take `N#Cc1ccc(Oc2ccc3ccc(=O)oc3c2)cc1`: the growth is 110% in assay [1]; 120% in assay [2]; 96.5% in assay [3]; 97.3% in assay [4]; 91.5% in assay [5]; 104% in assay [6]. Moreover, the growth in assay [7] was 96.2%.

In the case of `COc1cc(-c2csc(NC(=O)Nc3cc(Cl)cc(Cl)c3)n2)cc(OC)c1OC`, the growth in assay [1] was 11.5%; in assay [2], 27.1%; in assay [3], -26.4% (active); in assay [4], 8.04% (active); in assay [5], -28.9% (active); in assay [6], 70.8%. For the same molecule, in assay [7], the growth is 18.5%.

Regarding `COC(=O)CCc1cc(O)c2c(c1)[C@@H](C(=O)OC)[C@H](c1ccc(O)c(O)c1)O2`, the growth in assay [1] was 51.7%; in assay [2], 4.1% (active); in assay [3], 63.8%; in assay [4] it was 23.7%; in assay [5] it was 59.5%; in assay [6] it was 94.9%. Moreover, in assay [7], the growth is 55.8%.

In the case of `C=C(C)[C@@H]1CC[C@]2(C(=O)OCCOCCOCC[P+](c3ccccc3)(c3ccccc3)c3ccccc3)CC[C@]3(C)[C@H](CC[C@@H]4[C@@]5(C)CC[C@H](OC(=O)C(Cl)Cl)C(C)(C)[C@@H]5CC[C@]43C)[C@@H]12`, the growth in assay [1] was -89.4% (active); in assay [2], -62.5% (active); in assay [3] it was 5.87% (active); in assay [4], 1.7% (active); in assay [5], -84.1% (active); in assay [6], 12.1%. Moreover, the growth in assay [7] was -55.7% (active).

`Cc1ccc(C2CC(c3ccc(Nc4nc(NCCO)nc(NCCO)n4)cc3)=NN2c2ccc(Cl)cc2)cc1` (configuration not stated): the growth in assay [1] is 79%; in assay [2] it was 61.5%; in assay [3], 80.4%; in assay [4] it was 27.6%; in assay [5], 41.2%; in assay [6], 64.1%. Also, the growth in assay [7] is 52.4%.
